Source: PubChem (National Center for Advancing Translational Sciences (NCATS))
Sampled rows, rich in hits. Any-hit rate of the full collection: about 19%.
RORg inh: ROR gamma (mouse) transcription inhibition; AID 2551; P51450; Potency, µM (series often up to 53.6 µM), hits mostly inhibitors; Drosophila S2 Gal4-RORgamma UAS-luciferase reporter, 20 h; hit rate 5.4% among 310,000; note: nearly all actives have a fitted effect of over 60% in size
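Luminescence from a UAS-regulated Photinus luciferase reporter in stably transfected Drosophila Schneider cells is measured; decreased signal marks ROR gamma inhibition. Fusion expression is induced by 700 uM copper sulfate for 20 hr.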
DT40 TDP1 CPT: DT40-hTDP1 cell growth loss with CPT; chicken DT40 Tdp1-/-;hTDP1 cells + 20 nM CPT, ATP luminescence, 48 h; Potency, µM (top dose mostly 46.2 µM), hits mostly inhibitors; hit rate 12% among 420,000; AID 686979; note: nearly all actives have a fitted effect of over 55% in size
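Chicken DT40 Tdp1-/- cells stably complemented with human TDP1 were seeded at 400 cells/well in medium containing 20 nM camptothecin, exposed to pin-transferred compounds, and grown at 37 °C for at least 48 hr. Viability was read as ATP luminescence.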
TDP1 cell noCPT: qHTS for Inhibitors of human tyrosyl-DNA phosphodiesterase 1 (TDP1): qHTS in cells in absence of CPT; Potency, µM (series often up to 46.2 µM), most hits filed as inhibitors; DT40 Tdp1-/- hTDP1 cells, no CPT, ATP luminescence, 48 h; hit rate 15% among 420,000; note: nearly all actives have a fitted effect of over 55% in size
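No-CPT arm: Tdp1-/-;hTDP1 DT40 cells (400/well) plus compounds, incubated ≥48 hr at 37 °C. Readout CellTiter-Glo luminescence.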
TDP1 block: inhibitors of human tyrosyl-DNA phosphodiesterase TDP1; Potency, µM (titrated, usually from 130 µM), hits mostly inhibitors; recombinant TDP1, AlphaScreen DNA substrate cleavage; Q9NUW8; hit rate 0.28% among 350,000; AID 485290; note: nearly all actives have a fitted effect of over 40% in size
Target sequence (Q9NUW8 whole entry, looked up): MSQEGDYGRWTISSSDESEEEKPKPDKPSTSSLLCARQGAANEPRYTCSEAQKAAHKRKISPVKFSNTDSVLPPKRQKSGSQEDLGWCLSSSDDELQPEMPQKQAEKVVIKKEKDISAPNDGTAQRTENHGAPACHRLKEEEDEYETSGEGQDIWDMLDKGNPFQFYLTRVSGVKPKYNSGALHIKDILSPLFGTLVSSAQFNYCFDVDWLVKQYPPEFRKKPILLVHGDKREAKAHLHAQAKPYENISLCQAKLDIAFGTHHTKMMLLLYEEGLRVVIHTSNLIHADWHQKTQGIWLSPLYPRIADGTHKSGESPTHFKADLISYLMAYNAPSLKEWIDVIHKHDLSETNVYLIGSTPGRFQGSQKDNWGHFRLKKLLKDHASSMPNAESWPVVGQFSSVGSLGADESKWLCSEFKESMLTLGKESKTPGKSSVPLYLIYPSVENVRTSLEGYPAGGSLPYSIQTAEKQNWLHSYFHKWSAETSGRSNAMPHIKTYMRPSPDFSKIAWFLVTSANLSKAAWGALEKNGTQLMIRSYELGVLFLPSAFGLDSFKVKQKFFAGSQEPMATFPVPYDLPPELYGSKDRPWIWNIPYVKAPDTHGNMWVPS
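Steps: enzyme plus compound, 15 min RT; add biotin/phosphotyrosine-FITC oligonucleotide (15 nM final), react 5 min; add donor/acceptor beads (10 ug/ml final), 10 min; read AlphaScreen. Tdp1 at 1 nM final.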
Gal4-VP16 FLuc: counter-screen for ROR gamma inhibitors: Gal4-VP16 reporter; Drosophila S2 Gal4-VP16 UAS-luciferase, luminescence, 20 h; Potency, µM (doses to about 53.6 µM), actives largely listed as inhibitors; hit rate 3.5% among 310,000;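 note: Gal4-VP16 expression switched on by copper sulfate through the metallothionein promoter; nearly all actives have a fitted effect of over 50% in size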
Hits are given with their value; [ ] = another dose, or the depositor's remark. Calls come from the whole dose curve; as a rule, active = well fitted curve in the direction sought with a large enough effect; inconclusive = small, poorly fitted or top-dose-only effect, or another doubt; inactive = no such curve, though single readings can be large; an effect the other way counts as inactive or inconclusive.

What do the screens show for `COCCNC(=O)C1CCC(CNS(=O)(=O)c2cccc3nsnc23)CC1` (centres undefined)?
RORg inh: inactive; DT40 TDP1 CPT: inactive; TDP1 cell noCPT: inactive; TDP1 block: inactive; Gal4-VP16 FLuc: inactive

What do the screens show for `O=C(CNC(=O)c1ccc(F)cc1)N/N=C/c1cc(Br)ccc1OC(=O)/C=C/c1ccco1`?
RORg inh: 5.01µM; DT40 TDP1 CPT: 9.2µM; TDP1 cell noCPT: 2.59µM; Gal4-VP16 FLuc: inconclusive

Results for CCC(C(=O)N1CCN(c2cccc(C)c2C)CC1)n1nc(C)c2sc3ccccc3c2c1=O (centres undefined) ?
DT40 TDP1 CPT: inactive; TDP1 cell noCPT: inactive; TDP1 block: inactive

Results for CCCn1c(-c2cc(OC)c(OC)c(OC)c2)nc2c1c(=O)[nH]c(=O)n2Cc1ccccc1 ?
RORg inh: inconclusive; DT40 TDP1 CPT: 3.3µM; TDP1 cell noCPT: inactive; TDP1 block: inactive[0.0935 µM]; Gal4-VP16 FLuc: inactive

What do the screens show for `CN1C(=O)/C(=C/c2cn(CC(=O)NCc3ccco3)c3ccccc23)NC1=S`?
RORg inh: inactive; TDP1 block: inactive; Gal4-VP16 FLuc: inactive

What do the screens show for `COc1ccc(-c2noc(CN(C(=O)c3cc(OC)c(OC)cc3OC)C(C)C)n2)cc1`?
DT40 TDP1 CPT: inconclusive; TDP1 cell noCPT: inconclusive; TDP1 block: inactive

Results for COc1cc(C(=O)NCC(c2cccs2)N2CCOCC2)cc(OC)c1OC (centres undefined) ?
DT40 TDP1 CPT: inactive; TDP1 cell noCPT: inactive; TDP1 block: inactive

Results for COc1cc(NC(=O)c2noc3c2CCC3)c(OC)cc1Cl ?
RORg inh: inactive; DT40 TDP1 CPT: inactive; TDP1 cell noCPT: inactive; TDP1 block: inactive; Gal4-VP16 FLuc: inactive

How did COCc1nnc(NC(=O)c2cc(C(=O)OC)cc([N+](=O)[O-])c2)s1 do in these assays?
RORg inh: inactive; DT40 TDP1 CPT: inactive; TDP1 cell noCPT: inactive; TDP1 block: inactive; Gal4-VP16 FLuc: inactive

What do the screens show for `COC(=O)c1ccc(NC(=O)CC2C(=O)N(c3cccc(OC)c3)C(=O)N2C(C)C)cc1` (centres undefined)?
DT40 TDP1 CPT: inactive; TDP1 cell noCPT: inactive; TDP1 block: inactive

What do the screens show for `CC(=O)N1N=C(c2cccc(O)c2)CC1c1cccs1` (centres undefined)?
RORg inh: inactive; DT40 TDP1 CPT: 15µM; TDP1 cell noCPT: inconclusive; Gal4-VP16 FLuc: inactive

What do the screens show for `C=CCSc1nc2sc3c(c2c(=O)n1CC)CCc1ccccc1-3`?
RORg inh: 10µM; DT40 TDP1 CPT: 10µM; TDP1 cell noCPT: inconclusive; TDP1 block: inactive; Gal4-VP16 FLuc: inconclusive

How did Cc1ccc(OCCN2C(=O)C(=O)c3cccc(C)c32)cc1 do in these assays?
RORg inh: inactive; DT40 TDP1 CPT: 2.3µM; TDP1 cell noCPT: 2.9µM; TDP1 block: inactive; Gal4-VP16 FLuc: inactive

Results for Cc1ccnc(NC(=O)C2CCN(S(=O)(=O)c3ccc4c(c3)CC(C)N4C(=O)C3CCC3)CC2)c1 (centres undefined) ?
RORg inh: inconclusive; DT40 TDP1 CPT: inconclusive; TDP1 cell noCPT: inconclusive; TDP1 block: inactive; Gal4-VP16 FLuc: inactive

What do the screens show for `Cc1cccc(-c2nnn3c2nc(NCCc2ccc(S(N)(=O)=O)cc2)c2cc(Cl)ccc23)c1`?
DT40 TDP1 CPT: 9.2µM; TDP1 cell noCPT: 5.8µM; TDP1 block: inactive

Results for O=C(NCc1ccccn1)c1ccc(-c2ccccc2)cc1 ?
RORg inh: inactive; DT40 TDP1 CPT: inactive; TDP1 cell noCPT: inactive; TDP1 block: inactive; Gal4-VP16 FLuc: inactive

Results for Cc1csc(Sc2ccc(C(=O)OCC(=O)Nc3ccc(OC(F)(F)F)cc3)cc2[N+](=O)[O-])n1 ?
RORg inh: inactive; DT40 TDP1 CPT: inactive; TDP1 cell noCPT: inconclusive; TDP1 block: inactive; Gal4-VP16 FLuc: inactive

How did CCOC(=O)c1cc(-c2ccccc2)sc1NC(=O)COC(=O)c1cccc(S(N)(=O)=O)c1 do in these assays?
RORg inh: inconclusive; DT40 TDP1 CPT: inconclusive; TDP1 cell noCPT: 10.3µM; TDP1 block: inactive; Gal4-VP16 FLuc: inactive

What do the screens show for `CCOC(=O)c1c(NC(=O)c2ccn(CC)n2)sc2c1CCCC2`?
RORg inh: inactive[0.365 µM]; DT40 TDP1 CPT: inconclusive; TDP1 cell noCPT: 23.1µM; TDP1 block: inactive

Results for C=C1CCC2C(C)(C)[C@@H](O)CC[C@@]2(C)[C@@H]1COc1ccc2ccc(=O)oc2c1 (some centres undefined) ?
RORg inh: inactive; DT40 TDP1 CPT: inactive; TDP1 cell noCPT: inconclusive; Gal4-VP16 FLuc: inactive

How did Cc1cc(NC(=O)CSCC(=O)Nc2cc(C(F)(F)F)ccc2N2CCOCC2)no1 do in these assays?
DT40 TDP1 CPT: inactive; TDP1 cell noCPT: inactive; TDP1 block: inactive

What do the screens show for `O=S(=O)(c1ccccc1Cl)N1CCN(c2nc(-c3cccs3)nc3ccccc23)CC1`?
DT40 TDP1 CPT: 7.9µM; TDP1 cell noCPT: 10µM; TDP1 block: inactive

What do the screens show for `CCOc1ccc(C(=O)Nc2cccc(C(=O)O)c2C)cc1Cl`?
RORg inh: inactive; DT40 TDP1 CPT: inactive; TDP1 cell noCPT: inactive; TDP1 block: inactive; Gal4-VP16 FLuc: 1.6µM

Results for Cc1ccc(C)c(Nc2c([N+](=O)[O-])cc(C(=O)N3CC(=O)Nc4ccccc43)cc2[N+](=O)[O-])c1 ?
RORg inh: inactive; DT40 TDP1 CPT: inconclusive; TDP1 cell noCPT: inconclusive; TDP1 block: inactive; Gal4-VP16 FLuc: inactive

How did Cc1ccc(OCC(=O)N/N=C/c2cccnc2)cc1C do in these assays?
RORg inh: inactive; DT40 TDP1 CPT: inactive; TDP1 cell noCPT: inactive; TDP1 block: inactive; Gal4-VP16 FLuc: inactive

What do the screens show for `O=C(CSc1nc2ccccc2s1)Nc1ccc(N2CCOCC2)c(Cl)c1`?
RORg inh: inconclusive; DT40 TDP1 CPT: 16µM; TDP1 cell noCPT: 21µM; TDP1 block: inactive; Gal4-VP16 FLuc: inconclusive

What do the screens show for `CCN1C(=O)c2ccccc2S(=O)c2ccc(C(=O)NCc3ccc(OC)cc3)cc21` (centres undefined)?
RORg inh: inactive; DT40 TDP1 CPT: inconclusive; TDP1 cell noCPT: inconclusive; TDP1 block: inactive; Gal4-VP16 FLuc: inactive

How did COCOCCn1cc(CN2CCS(=O)(=O)N(Cc3ccc(-c4cccc(CO)c4)cc3)C(C(C)C)C2=O)nn1 (centres undefined) do in these assays?
DT40 TDP1 CPT: inconclusive; TDP1 cell noCPT: 21µM

What do the screens show for `CCNc1nc(NCC)nc(OCCNS(=O)(=O)c2ccccc2)n1`?
RORg inh: inactive; DT40 TDP1 CPT: inconclusive; TDP1 cell noCPT: inactive; Gal4-VP16 FLuc: inactive

How did CNC(=O)c1ccc(Nc2nnc(-c3ccc(C)c(S(=O)(=O)NCC4CCCO4)c3)c3ccccc23)cc1 (centres undefined) do in these assays?
RORg inh: inactive; DT40 TDP1 CPT: 26µM; TDP1 cell noCPT: 13µM; TDP1 block: inactive; Gal4-VP16 FLuc: inactive

What do the screens show for `CCC(C(=O)OCc1cc(=O)n2nc(CCOC)sc2n1)c1ccccc1` (centres undefined)?
DT40 TDP1 CPT: inconclusive; TDP1 cell noCPT: inconclusive; TDP1 block: inactive

What do the screens show for `CC(=O)c1ccc2c(c1)C1C=CCC1C(c1cc3c(cc1Br)OCO3)N2` (centres undefined)?
DT40 TDP1 CPT: 3.66µM; TDP1 cell noCPT: 4.61µM; TDP1 block: inactive
